Compound activity deposited in PubChem by National Center for Advancing Translational Sciences (NCATS).
Marburg entry inh: inhibitors of Marburg virus binding or cell entry. Marburg virus pseudotyped entry inhibition, cell reporter. Potency, µM (series often up to 37.8 µM), most hits filed as inhibitors. 300,000 tested, 1.8% active. AID 540276; calls by dose curve; tested in HEK293 cells
FMDV antiviral: blocks foot and mouth disease virus. FMDV antiviral cell-based qHTS. Potency, µM (top dose mostly 57.9 µM), actives largely listed as inhibitors. 410,000 tested, 1.2% active; calls by dose curve; tested in HEK293T cells; also: read-out not given here; nearly all actives have a fitted effect of over 45% in size
HCMV inh: human cytomegalovirus inhibition; HFF cells, HCMV-luciferase reporter, 72 h; hits give low values; activity change, negative = inhibition, % at 57.5 µM; 410,000 tested, 4.5% active; in the data active = activity change below about -60%; inconclusive = no clear call, values can overlap the other calls; inactive = above about -39%
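Cell-based, HFFs, 1000 cells/well, 16 h 37C; cpds in DMSO + HCMV-luc, MOI 1 PFU/cell; 72 h 37C; OneGlo luminescence after 5 min RT; norm. to buffer vs Salinomycin 10uM.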
Lassa entry inh: inhibitors of Lassa virus binding or cell entry | 300,000 tested, 1.2% active | Lassa virus pseudotype entry inhibition, cell reporter | Potency, µM (series often up to 37.9 µM), actives largely listed as inhibitors; calls by dose curve; tested in HEK293 cells; also: nearly all actives have a fitted effect of over 50% in size
HCV inh: HCV inhibition; Huh7.5.1 HCVcc-Cre infection, luciferase reporter, 44 h; AID 651820; 340,000 tested, 3.4% active; Potency, µM (highest dose often 41.8 µM), usual class: inhibitors; active = well fitted inhibition curve with a large enough effect; inconclusive = small, poorly fitted or top-dose-only effect, or another doubt; inactive = no such curve, though single readings can be large or run the other way
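Reporter virus HCVcc-Cre (~0.5 moi) infects cells exposed to compound; seeding density 1,000 cells/well with 4 h settling beforehand. Luminescence, 15 sec read, taken 44 h post-infection following a 15 min RT substrate incubation.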
Of the large screens only hits and unclear results are named; the others gave an inactive call; ! = a repeat was not active. In the library only some 7.9% were active in any assay of this set; here they are far more common.

CCOc1ccc(-n2c(SCC(=O)c3ccccc3)nc3c([nH]c4ccccc43)c2=O)cc1	none (no result: Marburg entry inh, HCV inh)
Cc1cc(C)n(-c2nc(NCCCN(C)C)c3c4c(sc3n2)COC(C)(C)C4)n1	Marburg entry inh inconclusive
COc1ccc(-c2nc(NC(C)=O)sc2-c2ccccc2)cc1	Lassa entry inh inconclusive, HCV inh 10µM
CC1CCC(CN2C(Nc3ccccc3)=NC[C@@H]2Cc2ccccc2)CC1 (stereo partly specified)	HCV inh 7.94µM (no result: Marburg entry inh, Lassa entry inh)
CSc1nc(C(=O)NCc2nc(-c3cccc(NC(=O)c4ccc(C)s4)c3)oc2C)cs1	none (no result: Marburg entry inh, HCMV inh, Lassa entry inh, HCV inh)
Nc1ccc2c(c1)C(=O)c1ccccc1C2=O	HCV inh inconclusive
COc1cc(-c2nc3ccc(N4CCN(C)CC4)cc3[nH]2)cc(OC)c1OC	Marburg entry inh inconclusive, Lassa entry inh inconclusive, HCV inh 7.94µM
CC(C)c1nc2ccc(C(=O)Nc3ccccc3F)cc2o1	FMDV antiviral inconclusive, HCMV inh -63 (no result: Marburg entry inh, HCV inh)
Fc1ccc(-c2nccc3[nH]nc(-c4ccccc4)c23)cc1	none (no result: Marburg entry inh, FMDV antiviral, Lassa entry inh, HCV inh)
COc1cccc(NC(=O)c2ccc(S(=O)(=O)NCc3cccnc3)cc2)c1	HCMV inh -61, Lassa entry inh inconclusive, HCV inh 10µM
COCCN(CCOC)S(=O)(=O)c1ccc(C(=O)Nc2nc(C)c(C(C)=O)s2)cc1	none
COC(=O)[C@H]1C(=O)C[C@@](C)(O)[C@@H](C(=O)OC)[C@@H]1c1ccccc1F	none (no result: FMDV antiviral, HCMV inh, Lassa entry inh, HCV inh)
O=C(Cn1cccn1)N1CCCC(N2CCN(c3cccc(C(F)(F)F)c3)CC2)C1 (stereo unspecified)	none (no result: HCV inh)
Cc1ccc2cc3c(nc2c1)N(c1ccccc1)CC3	HCMV inh inconclusive, HCV inh inconclusive
CC(C)CO/N=C1\C[C@@H](O)[C@@H](O)[C@@H]2[C@@H]3C(=O)N(C4CCCCC4)C(=O)[C@@H]3CC[C@H]12	none (no result: FMDV antiviral, HCMV inh, Lassa entry inh, HCV inh)
CCC[C@H]1CN(Cc2ccccc2)C(=O)[C@H]1CC(=O)NC	none (no result: Marburg entry inh, FMDV antiviral, HCMV inh, HCV inh)
CN1CCN(C(=O)CCCN2C(=O)/C(=C/c3cccc(Br)c3)SC2=S)CC1	Marburg entry inh 10µM, HCMV inh -84.5, Lassa entry inh inconclusive, HCV inh 6.31µM
O=C(NCc1ccco1)c1cc2cc3ccc(Cl)cc3nc2o1	Marburg entry inh inconclusive, Lassa entry inh 18µM, HCV inh inconclusive
Cc1cccc(C)c1-n1ncc(C(=O)Nc2ccc3c(c2)OCCO3)c1C1CCN(C(=O)OC(C)(C)C)CC1	Lassa entry inh inconclusive (no result: Marburg entry inh, HCV inh)
CCC(=O)Nc1cccc(C(=O)/C=C/c2ccc(F)cc2)c1	Marburg entry inh 14.6µM, HCMV inh -99.1, Lassa entry inh inconclusive, HCV inh 10µM
COc1cccc(CNc2ccc(N3CCCCC3)cc2)c1OC	Marburg entry inh inconclusive, HCMV inh inconclusive, Lassa entry inh inconclusive
CCCCN(CC)CCCNC(=O)c1cn(CC)c2ccc(S(=O)(=O)N3CCc4ccccc4C3)cc2c1=O	Marburg entry inh inconclusive, HCMV inh -60!, Lassa entry inh inconclusive, HCV inh inconclusive
O=C(COC(=O)CCS(=O)(=O)c1ccccc1)NNC(=O)c1ccc([N+](=O)[O-])cc1	none (no result: Marburg entry inh, Lassa entry inh, HCV inh)
CCSc1ncc(Cl)c(C(=O)Nc2ccc(S(=O)(=O)N3CCC(C)CC3)cc2)n1	Marburg entry inh inconclusive, FMDV antiviral inconclusive, HCMV inh inconclusive (no result: HCV inh)
Cc1cc(N2CCC(C(=O)Nc3ccc(F)cc3)CC2)nc(-c2ccccc2)n1	Marburg entry inh inconclusive, HCV inh inconclusive
COc1ccc2ccccc2c1CN1CCN(Cc2ccccc2)CC1	Marburg entry inh inconclusive, HCMV inh -74.7, Lassa entry inh inconclusive (no result: FMDV antiviral)
COc1ccccc1OCC(O)Cn1c(=N)n(CCN2CCCCC2)c2ccccc21 (stereo unspecified)	Marburg entry inh inconclusive, HCMV inh inconclusive, Lassa entry inh inconclusive, HCV inh 2.5µM
COc1ccc(CCNC(=O)c2ccc3nc(-c4ccco4)c(-c4ccco4)nc3c2)cc1OC	Marburg entry inh 10.3µM, FMDV antiviral 15.8µM, Lassa entry inh 8.2µM, HCV inh 2.82µM (no result: HCMV inh)
